The supplement of paper PMC6555819

What was measured:
Assay in all cases: PBM binding z-score (relative to random genomic background probes); higher = stronger binding; sequences stand for … in GC…GCGATTGACAGCGTAGAATGAAGG
[1] = system: PPARg:RXRa DBDmut IVT, anti-RXR (DBD mutation: RXRa K156A/R161A, NR concentration 270 nM, RXRa partner concentration 90 nM)
How it was run: (§1)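 Binding buffer was PBS pH 7.4 with 2% milk, 0.02% Triton X-100, 1 mM DTT, 0.2 mg/mL BSA and 0.4 mg/ml salmon testes DNA. In it, ligand-free nuclear receptor dimers were incubated 1 h on custom Agilent 4×180K protein-binding microarrays carrying double-stranded probes. Antibodies against each partner (one per run) detected binding, and z-scores were calculated against random background probes after regression normalization of scanned fluorescence.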

[2] = system: PPARg:RXRa IVT, anti-PPARg (NR concentration 270 nM, RXRa partner concentration 90 nM)
How it was run: as §1

[3] = system: PPARg DBDmut:RXRa IVT, anti-PPARg (DBD mutation: PPARg1 K132A/R137A, NR concentration 270 nM, RXRa partner concentration 90 nM)
How it was run: as §1

[4] = system: PPARg DBDmut IVT, anti-PPARg (DBD mutation: PPARg1 K132A/R137A, NR concentration 270 nM)
How it was run: as §1

[5] = system: PPARg homodimer (NR concentration 180 nM)
How it was run: as §1

[6] = system: PXR:RXRa (NR concentration 270 nM, RXRa partner concentration 90 nM)
How it was run: as §1

[7] = system: PXR homodimer (NR concentration 270 nM)
How it was run: as §1

[8] = system: RARa:RXR (NR concentration 270 nM, RXRa partner concentration 90 nM)
How it was run: as §1

[9] = system: RARa homodimer (NR concentration 270 nM)
How it was run: as §1

[10] = system: RARb:RXRa (NR concentration 270 nM, RXRa partner concentration 90 nM)
How it was run: as §1

Question: How did the PBM binding z-score [1] turn out when CCGGCTAGGTCATGGTCAGCTAATCTACAGTATG was run?
Answer: The PBM binding z-score was 3.44.

Question: What about the PBM binding z-score [2] of the same sequence?
Answer: Its PBM binding z-score is 2.65.

Question: And the PBM binding z-score [3]?
Answer: Its PBM binding z-score is -0.0629.

Question: What about the PBM binding z-score [4] of the same sequence?
Answer: Its PBM binding z-score is -0.269.

Question: And the PBM binding z-score [5]?
Answer: The PBM binding z-score was 2.5.

Question: What about the PBM binding z-score [6] of the same sequence?
Answer: The PBM binding z-score was 1.4.

Question: And the PBM binding z-score [7]?
Answer: The PBM binding z-score was -0.16.

Question: And the PBM binding z-score [8]?
Answer: The PBM binding z-score was 2.53.

Question: What about the PBM binding z-score [9] of the same sequence?
Answer: Its PBM binding z-score is 0.954.

Question: And the PBM binding z-score [10]?
Answer: The PBM binding z-score was 3.91.

Question: With CATACAGCGTCAGCTAGGCCAGAGTAGGGACGGC as the sequence, how does the PBM binding z-score [1] read?
Answer: The PBM binding z-score was -0.164.

Question: And the PBM binding z-score [2]?
Answer: The PBM binding z-score was -0.272.

Question: And the PBM binding z-score [3]?
Answer: Its PBM binding z-score is -0.28.

Question: And the PBM binding z-score [4]?
Answer: The PBM binding z-score was 0.0344.

Question: What about the PBM binding z-score [5] of the same sequence?
Answer: The PBM binding z-score was -0.557.

Question: What about the PBM binding z-score [6] of the same sequence?
Answer: The PBM binding z-score was -1.3.

Question: What about the PBM binding z-score [7] of the same sequence?
Answer: The PBM binding z-score was -0.659.

Question: And the PBM binding z-score [8]?
Answer: The PBM binding z-score was -0.799.

Question: And the PBM binding z-score [9]?
Answer: The PBM binding z-score was -0.655.

Question: What about the PBM binding z-score [10] of the same sequence?
Answer: The PBM binding z-score was -0.287.

Question: With CATACAGGGTCAGCTACGCCAGAGTAGGGACGGC as the sequence, how does the PBM binding z-score [1] read?
Answer: Its PBM binding z-score is 1.11.

Question: And the PBM binding z-score [2]?
Answer: Its PBM binding z-score is 2.35.

Question: What about the PBM binding z-score [3] of the same sequence?
Answer: Its PBM binding z-score is 0.652.

Question: And the PBM binding z-score [4]?
Answer: Its PBM binding z-score is 1.25.

Question: What about the PBM binding z-score [5] of the same sequence?
Answer: Its PBM binding z-score is 1.54.

Question: And the PBM binding z-score [6]?
Answer: The PBM binding z-score was 2.22.

Question: What about the PBM binding z-score [7] of the same sequence?
Answer: The PBM binding z-score was -0.0173.

Question: What about the PBM binding z-score [8] of the same sequence?
Answer: The PBM binding z-score was 3.27.

Question: What about the PBM binding z-score [9] of the same sequence?
Answer: The PBM binding z-score was 0.771.

Question: And the PBM binding z-score [10]?
Answer: Its PBM binding z-score is 3.99.

Question: What does the source list for ATCGAAAGATCGAGGTGAGTATAGAGAAAGGGAA?
Answer: PBM binding z-score [1]: -0.0862; PBM binding z-score [2]: 1.27; PBM binding z-score [3]: 0.466; PBM binding z-score [4]: 0.643; PBM binding z-score [5]: -0.144; PBM binding z-score [6]: -0.176; PBM binding z-score [7]: -0.105; PBM binding z-score [8]: 0.139; PBM binding z-score [9]: -0.0593; PBM binding z-score [10]: 0.194

Question: Which results are given for TCGAGTAGGTTAGGGGCATGCAGAATGGCGTCGA?
Answer: PBM binding z-score [1]: 1.92; PBM binding z-score [2]: 1.32; PBM binding z-score [3]: -0.639; PBM binding z-score [4]: -1.3; PBM binding z-score [5]: 0.568; PBM binding z-score [6]: 0.108; PBM binding z-score [7]: -0.44; PBM binding z-score [8]: 0.383; PBM binding z-score [9]: -0.355; PBM binding z-score [10]: 1.2

Question: For CCAGACAGGTGAGAAGGTAGCTCAGCCTCGATTA, which PBM binding z-score [1] is on record?
Answer: The PBM binding z-score was 0.778.

Question: And the PBM binding z-score [2]?
Answer: The PBM binding z-score was 0.189.

Question: And the PBM binding z-score [3]?
Answer: Its PBM binding z-score is -0.969.

Question: What about the PBM binding z-score [4] of the same sequence?
Answer: The PBM binding z-score was -0.906.

Question: And the PBM binding z-score [5]?
Answer: Its PBM binding z-score is 0.136.

Question: And the PBM binding z-score [6]?
Answer: Its PBM binding z-score is -0.331.

Question: What about the PBM binding z-score [7] of the same sequence?
Answer: The PBM binding z-score was -0.00345.

Question: And the PBM binding z-score [8]?
Answer: Its PBM binding z-score is -0.134.

Question: What about the PBM binding z-score [9] of the same sequence?
Answer: The PBM binding z-score was 0.0537.

Question: What about the PBM binding z-score [10] of the same sequence?
Answer: Its PBM binding z-score is 0.327.

Question: How did the PBM binding z-score [1] turn out when CCTTACGGGTCACTGCCAGGTTATAGCATTTGGA was run?
Answer: Its PBM binding z-score is 3.11.

Question: What about the PBM binding z-score [2] of the same sequence?
Answer: Its PBM binding z-score is 3.87.

Question: And the PBM binding z-score [3]?
Answer: Its PBM binding z-score is 0.0612.

Question: And the PBM binding z-score [4]?
Answer: The PBM binding z-score was -0.48.

Question: What about the PBM binding z-score [5] of the same sequence?
Answer: Its PBM binding z-score is 2.07.

Question: And the PBM binding z-score [6]?
Answer: The PBM binding z-score was 3.53.

Question: And the PBM binding z-score [7]?
Answer: Its PBM binding z-score is 0.376.

Question: What about the PBM binding z-score [8] of the same sequence?
Answer: The PBM binding z-score was 3.87.

Question: What about the PBM binding z-score [9] of the same sequence?
Answer: The PBM binding z-score was 0.61.

Question: What about the PBM binding z-score [10] of the same sequence?
Answer: The PBM binding z-score was 3.8.

Question: How did the PBM binding z-score [1] turn out when CTCGAAAGGTCGGTTGAGGTAAGTATACGGATAA was run?
Answer: The PBM binding z-score was -0.106.

Question: And the PBM binding z-score [2]?
Answer: Its PBM binding z-score is 0.306.

Question: And the PBM binding z-score [3]?
Answer: Its PBM binding z-score is -0.141.

Question: And the PBM binding z-score [4]?
Answer: Its PBM binding z-score is 0.138.

Question: And the PBM binding z-score [5]?
Answer: The PBM binding z-score was 0.476.

Question: What about the PBM binding z-score [6] of the same sequence?
Answer: The PBM binding z-score was 2.45.

Question: And the PBM binding z-score [7]?
Answer: The PBM binding z-score was 0.12.

Question: What about the PBM binding z-score [8] of the same sequence?
Answer: Its PBM binding z-score is 1.54.

Question: And the PBM binding z-score [9]?
Answer: The PBM binding z-score was -0.0404.

Question: And the PBM binding z-score [10]?
Answer: Its PBM binding z-score is 2.64.

Question: How did the PBM binding z-score [1] turn out when CAAACTAGGTCACCGGAAGGACAAAGTCCGCATG was run?
Answer: Its PBM binding z-score is 8.34.

Question: And the PBM binding z-score [2]?
Answer: Its PBM binding z-score is 9.2.

Question: What about the PBM binding z-score [3] of the same sequence?
Answer: The PBM binding z-score was 4.33.

Question: And the PBM binding z-score [4]?
Answer: The PBM binding z-score was 1.54.

Question: And the PBM binding z-score [5]?
Answer: Its PBM binding z-score is 2.4.

Question: And the PBM binding z-score [6]?
Answer: The PBM binding z-score was 2.89.

Question: What about the PBM binding z-score [7] of the same sequence?
Answer: Its PBM binding z-score is 0.127.

Question: What about the PBM binding z-score [8] of the same sequence?
Answer: The PBM binding z-score was 4.17.

Question: What about the PBM binding z-score [9] of the same sequence?
Answer: The PBM binding z-score was 0.734.

Question: And the PBM binding z-score [10]?
Answer: Its PBM binding z-score is 4.69.

Question: Which results are given for TATACAGGGTCAAACGCCAGAGTACGAATGTCGA?
Answer: PBM binding z-score [1]: 2.52; PBM binding z-score [2]: 4.64; PBM binding z-score [3]: 3.59; PBM binding z-score [4]: 3.04; PBM binding z-score [5]: 3.53; PBM binding z-score [6]: 4.49; PBM binding z-score [7]: 0.94; PBM binding z-score [8]: 5.61; PBM binding z-score [9]: 0.721; PBM binding z-score [10]: 4.45

Question: Which results are given for CGAACTAGGTCAGAACTGGACAGTGAAGGATGAT?
Answer: PBM binding z-score [1]: 6.94; PBM binding z-score [2]: 7.08; PBM binding z-score [3]: 2.69; PBM binding z-score [4]: 3.66; PBM binding z-score [5]: 1.37; PBM binding z-score [6]: 0.313; PBM binding z-score [7]: -0.282; PBM binding z-score [8]: 0.591; PBM binding z-score [9]: -0.224; PBM binding z-score [10]: 2.71

Question: CCTGCTAGATCAATGGTCAGCTAAAGCAGCTCGC was tested. Which PBM binding z-score [1] did it give?
Answer: The PBM binding z-score was -0.539.

Question: What about the PBM binding z-score [2] of the same sequence?
Answer: The PBM binding z-score was -0.867.

Question: What about the PBM binding z-score [3] of the same sequence?
Answer: The PBM binding z-score was -1.21.

Question: What about the PBM binding z-score [4] of the same sequence?
Answer: Its PBM binding z-score is -1.31.

Question: And the PBM binding z-score [5]?
Answer: Its PBM binding z-score is -0.942.

Question: And the PBM binding z-score [6]?
Answer: The PBM binding z-score was -0.879.

Question: What about the PBM binding z-score [7] of the same sequence?
Answer: The PBM binding z-score was -0.691.

Question: What about the PBM binding z-score [8] of the same sequence?
Answer: Its PBM binding z-score is -0.744.

Question: And the PBM binding z-score [9]?
Answer: The PBM binding z-score was -0.962.

Question: What about the PBM binding z-score [10] of the same sequence?
Answer: Its PBM binding z-score is -0.116.
